The results in this text go back to PubChem BioAssay (EPA / NIEHS).

Active and inactive are the calls of the source. How the source made its calls: active means hit-call score of the fitted dose curve at least 0.9, where 1 is the maximum; inactive means score below 0.9.

Read-out in assay [1]: Forkhead box O1 (FOXO1), FOXO1 (gene 2308)
The assay is described as follows: LTEA_HepaRG_FOXO1: Life Technologies and Expression Analysis (LTEA) Assay for Forkhead box O1 (FOXO1) using HepaRG (AID 2283456). The conditions noted are these: mRNA level, 48 h; actives raise or lower the signal. In a few lines: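 HepaRG, 48 h exposure, 8-pt half-log series from 100 uM in 0.5% DMSO, duplicates; Fluidigm qRT-PCR mRNA, housekeeping-normalised; bidirectional fit vs DMSO baseline.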

Read-out in assay [2]: growth arrest and DNA damage 45 (GADD45A), GADD45A (gene 1647)
Put plainly: LTEA_HepaRG_GADD45A: Life Technologies and Expression Analysis (LTEA) Assay for growth arrest and DNA damage 45 (GADD45A) using HepaRG (AID 2283458). The conditions noted are these: mRNA level, 48 h; actives raise or lower the signal. In a few lines:
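GADD45A expression was measured by TaqMan qRT-PCR against three housekeeping genes (ACTB, GAPDH, POLR2A) after 48 h treatment of HepaRG cells. Eight-point half-log series up to 100 uM in 0.5% DMSO, run in duplicate.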

Read-out in assay [3]: Forkhead box O3 (FOXO3), FOXO3 (gene 2309)
Put plainly: LTEA_HepaRG_FOXO3: Life Technologies and Expression Analysis (LTEA) Assay for Forkhead box O3 (FOXO3) using HepaRG (AID 2283459). The following applies: mRNA level, 48 h; actives raise or lower the signal. The procedure, abridged: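 qRT-PCR readout of FOXO3 transcript, normalized to three housekeeping genes (ACTB, GAPDH, POLR2A); gain or loss fitted against 0.5% DMSO vehicle. HepaRG cells, 48 h chemical exposure, 8-point half-log series, top 100 uM.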

Read-out in assay [4]: ABC Transporter (ABCB1), ABCB1 (gene 5243)
Put plainly: LTEA_HepaRG_ABCB1: Life Technologies and Expression Analysis (LTEA) Assay for ABC Transporter (ABCB1) using HepaRG (AID 2283460). The conditions noted are these: mRNA level, 48 h; actives raise or lower the signal. In a few lines:
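HepaRG, 48 h exposure, 8-pt half-log series from 100 uM, 0.5% DMSO vehicle, duplicates. Readout: ABCB1 transcript by Fluidigm TaqMan qRT-PCR, housekeeping-normalized; bidirectional curve fit vs DMSO baseline.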

Read-out in assay [5]: growth arrest and DNA damage 45 (GADD45B), GADD45B (gene 4616)
Put plainly: LTEA_HepaRG_GADD45B: Life Technologies and Expression Analysis (LTEA) Assay for growth arrest and DNA damage 45 (GADD45B) using HepaRG (AID 2283461). The conditions noted are these: mRNA level, 48 h; actives raise or lower the signal. The procedure, abridged: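 Differentiated HepaRG cells, plated 48 h then switched to serum-free induction medium, were exposed 48 h in duplicate to eight half-log concentrations from 100 uM in 0.5% DMSO; mRNA quantified by qRT-PCR, normalized to ACTB/GAPDH/POLR2A, bidirectional fit versus DMSO.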

Read-out in assay [6]: ABC Transporter (ABCC3), ABCC3 (gene 8714)
Put plainly: LTEA_HepaRG_ABCC3: Life Technologies and Expression Analysis (LTEA) Assay for ABC Transporter (ABCC3) using HepaRG (AID 2283462). The following applies: mRNA level, 48 h; actives raise or lower the signal. In a few lines: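 HepaRG cells in serum-free induction medium were exposed for 48 h in duplicate to 8-point half-log concentrations topping at 100 uM in 0.5% DMSO. ABCC3 mRNA was measured by qRT-PCR normalized to ACTB, GAPDH and POLR2A, with bidirectional fitting versus DMSO.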

Read-out in assay [7]: ABC Transporter (ABCB11), ABCB11 (gene 8647)
The assay is described as follows: LTEA_HepaRG_ABCB11: Life Technologies and Expression Analysis (LTEA) Assay for ABC Transporter (ABCB11) using HepaRG (AID 2283463). The following applies: mRNA level, 48 h; actives raise or lower the signal. The procedure, abridged:
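HepaRG, 48 h exposure, 8-pt half-log CRC top 100 uM, 0.5% DMSO vehicle, duplicates. Readout: TaqMan qRT-PCR of ABCB11 mRNA, housekeeping-normalized (ACTB/GAPDH/POLR2A). Bidirectional fit vs DMSO baseline.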

Read-out in assay [8]: ABC Transporter (ABCC2), ABCC2 (gene 1244)
Put plainly: LTEA_HepaRG_ABCC2: Life Technologies and Expression Analysis (LTEA) Assay for ABC Transporter (ABCC2) using HepaRG (AID 2283464). The conditions noted are these: mRNA level, 48 h; actives raise or lower the signal. The procedure, abridged: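 HepaRG cells were plated 48 h, switched to serum-free induction medium, then exposed in duplicate for 48 h to 8 concentrations (top 100 uM, half-log steps, 0.5% DMSO). ABCC2 mRNA was measured by qRT-PCR normalized to ACTB/GAPDH/POLR2A; bidirectional fitting versus DMSO.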

Read-out in assay [9]: Broad substrate specificity ATP-binding cassette transporter ABCG2 (Homo sapiens) (UniProt Q9UNQ0)
Put plainly: LTEA_HepaRG_ABCG2: Life Technologies and Expression Analysis (LTEA) Assay for ABC Transporter (ABCG2) using HepaRG (AID 2283465). The following applies: mRNA level, 48 h; actives raise or lower the signal. The procedure, abridged: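 HepaRG, 48 h exposure, 8-pt half-log series from 100 uM, 0.5% DMSO vehicle, duplicates. Readout: ABCG2 transcript by qRT-PCR (Fluidigm array), housekeeping-normalized; bidirectional curve fit relative to DMSO baseline.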

Assay [10] is described as follows: CEETOX_H295R_TESTO: CeeTox H295R High-throughput Steroidogenesis Assay for Testosterone (TESTO) (AID 2283457).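 On AC50: cells exposed to chemicals for 48 h before medium collection.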 The conditions noted are these: actives raise or lower the signal. In a few lines:
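H295R human adrenal cells in DMEM/F12 with ITS+ and Nu-Serum, exposed to chemicals for 48 h. Testosterone in medium measured by MTBE extraction, reverse-phase HPLC-MS/MS; bidirectional fit versus DMSO baseline. MTT viability checked in same wells.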

Chain of Broad substrate specificity ATP-binding cassette transporter ABCG2 (Homo sapiens) (Q9UNQ0 whole entry, looked up): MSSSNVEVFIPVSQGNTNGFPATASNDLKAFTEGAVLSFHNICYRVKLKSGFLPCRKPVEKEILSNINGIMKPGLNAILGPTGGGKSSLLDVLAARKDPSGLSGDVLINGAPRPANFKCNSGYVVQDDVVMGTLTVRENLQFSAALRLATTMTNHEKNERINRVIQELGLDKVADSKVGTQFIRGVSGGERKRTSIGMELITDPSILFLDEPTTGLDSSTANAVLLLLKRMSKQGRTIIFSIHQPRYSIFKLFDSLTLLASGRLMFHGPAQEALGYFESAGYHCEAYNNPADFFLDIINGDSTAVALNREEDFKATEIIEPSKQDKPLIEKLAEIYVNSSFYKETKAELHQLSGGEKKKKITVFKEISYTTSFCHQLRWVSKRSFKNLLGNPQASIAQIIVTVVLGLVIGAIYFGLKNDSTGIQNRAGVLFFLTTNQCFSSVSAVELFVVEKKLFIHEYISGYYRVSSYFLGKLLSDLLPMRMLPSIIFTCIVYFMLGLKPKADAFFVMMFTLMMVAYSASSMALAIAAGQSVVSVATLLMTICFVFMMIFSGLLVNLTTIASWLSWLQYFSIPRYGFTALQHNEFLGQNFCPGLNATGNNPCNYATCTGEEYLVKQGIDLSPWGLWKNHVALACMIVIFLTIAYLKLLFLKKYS

For `CCCN(CCC)N=O`, the compound was classed as inactive in assay [1], in assay [2], in assay [3], in assay [4], in assay [5] and in assay [6]. Besides, the compound was called inactive in assay [7], in assay [8] and in [9].

Take `Oc1ccc(C(c2ccc(O)cc2)(C(F)(F)F)C(F)(F)F)cc1`: the AC50 in [1] is 81 µM (active); in assay [7] it was 86.6 µM (active). Besides, the compound was classed as inactive in [2], in assay [3], in assay [4], in [5], in assay [6] and in [8]. Moreover, the compound was classed as inactive in assay [9].

Consider `CCCCCCCCCC[N+](C)(C)CCCCCCCCCC`, for which the result in assay [1], in [2] and in [4] was inactive. Further, the AC50 is 76.7 µM (active) in assay [3]; 78.8 µM (active) in assay [5]; 79.8 µM (active) in assay [6]; 15.8 µM (active) in assay [7]; 94.2 µM (active) in [8]; 72.8 µM (active) in assay [9].

Turning to `Cc1ccccc1CO[C@@H]1C[C@@]2(C(C)C)CC[C@]1(C)O2`, the call in assay [1], in assay [2], in [3], in assay [5], in assay [6] and in assay [7] was inactive. For the same compound, the result in assay [9] was inactive. For the same compound, the AC50 in assay [10] was 35 µM (active); in [4], 50 µM (active); in assay [8], 75.1 µM (active).

With `CCC(=O)O[C@H]1CC[C@H]2[C@@H]3CCC4=CC(=O)CC[C@]4(C)[C@H]3CC[C@]12C`, the compound was classed as inactive in assay [1], in assay [2], in [3], in assay [6], in [8] and in [9]. Moreover, the AC50 in assay [10] was 3.77 µM (active); in [5] it was 0.101 µM (active); in assay [7], 9.78 µM (active).

As for `CCC(C)(CC)c1cc(NC(=O)c2c(OC)cccc2OC)on1`, the compound was classed as inactive in assay [1], in assay [2], in assay [3], in assay [5], in assay [6] and in assay [9]. In addition, the AC50 is 1.15 µM (active) in [4], 83 µM (active) in [7] and 6.13 µM (active) in assay [8].

Consider `CN(C)c1nc(=O)n(C2CCCCC2)c(=O)n1C`, for which the result in assay [1], in [2], in assay [3], in [4], in [5] and in [6] was inactive. Besides, the compound was called inactive in assay [7], in [8] and in assay [9].

Take `O=S(=O)(O)C(F)(F)C(F)(F)C(F)(F)C(F)(F)F`: the compound was classed as inactive in assay [1], in [2], in [3], in assay [4], in [5] and in assay [6]. Moreover, the call in assay [7], in assay [8] and in assay [9] was inactive.

As for `Clc1ccc(C(Cl)(Cl)Cl)cc1`, the compound was called inactive in [1], in assay [2], in assay [3], in [5], in assay [6] and in assay [7]. Moreover, the result in [8] and in [9] was inactive.

On to `Cc1cc(O)ccc1Cl`, for which the compound was called inactive in [1], in [2], in assay [3], in [4], in assay [5] and in assay [6]. For the same compound, the call in assay [7] and in assay [9] was inactive.

In the case of `CCNc1nc(NC(C)C)nc(SC)n1`, the result in assay [1], in assay [10], in assay [2], in assay [5], in [6] and in assay [8] was inactive. Further, the call in [9] was inactive. Moreover, the AC50 in assay [7] was 50 µM (active).

Take `O=C(O)C(F)(F)C(F)(F)C(F)(F)C(F)(F)C(F)(F)C(F)(F)C(F)(F)C(F)(F)F`: the call in assay [1] and in [6] was inactive. The AC50 was 74.6 µM (active) in assay [2]; 50 µM (active) in assay [3]; 75.3 µM (active) in assay [4]; 16.8 µM (active) in assay [5]; 90.4 µM (active) in assay [7]; 82.7 µM (active) in [8]. For the same compound, the AC50 in [9] is 50 µM (active).

As to `CO/C=C(/C(=O)OC)c1ccccc1COc1cccc(C(F)(F)F)n1`, the AC50 is 7.38 µM (active) in assay [1]; 9.39 µM (active) in assay [2]; 24.7 µM (active) in assay [5]; 1.91 µM (active) in assay [6]; 5.64 µM (active) in assay [7]; 28 µM (active) in assay [8]. Further, the AC50 in assay [9] is 3.03 µM (active). For the same compound, the compound was classed as inactive in assay [3] and in [4].

`NS(=O)(=O)C(F)(F)C(F)(F)C(F)(F)C(F)(F)C(F)(F)C(F)(F)C(F)(F)C(F)(F)F`: the AC50 in [1] is 24.9 µM (active); in [2], 29.1 µM (active); in [3], 6.91 µM (active); in [4] it was 9.25 µM (active); in assay [5], 20.9 µM (active); in assay [6], 12.5 µM (active). In addition, the figures for the concentration at half-maximal activity (AC50) in [7], in assay [8] and in [9] were 7.12 µM (active), 10.1 µM (active) and 3.42 µM (active), respectively. Moreover, the call in [10] was inactive.

Take `C=CC(=O)NCNC(=O)C=C`: the compound was classed as inactive in assay [1], in [2], in assay [3], in [4], in assay [6] and in assay [9]. In addition, the AC50 in [5] is 50 µM (active); in assay [7], 50 µM (active); in [8], 16 µM (active).

The term AC50 denotes the midpoint of the concentration-response curve, whichever way the signal moves.
